# PubChem BioAssay (NCI)
# This is part of a sample that, as a whole, favours compounds with a hit. Of some 83,000 tested, about 20% had one in any assay.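 The endpoint reported here, percent growth, reads 100 for growth as untreated, 0 for no net growth and -100 for all cells dead.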 The source made the active and inactive calls. Rule for the calls: active = growth percent below 10; inactive = the rest.
# Test system: MDA-MB-468 breast
# Test: NCI-60 one-dose screen, 48 h (100 = growth as untreated, 0 = no growth, -100 = all killed)
# Conditions: 10 µM unless noted
row,SMILES,growth
1,CN(C)c1ccc2[nH]c3c(C(N)=O)cc(=O)c(=O)c=3oc2c1,59.2% (inactive)
2,CCC(C)CC(C)C(=O)c1c(O)ccn(O)c1=O (centres undefined),13.8% (inactive)
3,O=C1CC(c2ccc(O)c(O)c2)Oc2cc(O)c([C@@H]3O[C@H](CO)[C@@H](O)[C@H](O)[C@H]3O)c(O)c21 (some centres undefined),106% (inactive)
4,CCCCCCCCOC(=O)c1ccc(O)c(OC)c1,99.2% (inactive)
5,O=C(/C=C\c1cccc([N+](=O)[O-])c1)/C=C/c1cccc([N+](=O)[O-])c1,91.4% (inactive)
6,CCN1CCN(c2ccc(NC(=O)Nc3nc4ccc(-c5ccccc5OC)cc4s3)cc2)CC1,-76.7% (active)
7,CCOC(=O)Nc1ccc(-c2nc(-c3cccc(OCCN4CCOCC4)c3)c(-c3ccnc(Br)c3)[nH]2)cc1,33.9% (inactive)
8,COc1ccc(CCc2nc3cc(-c4c(C)noc4C)ccc3n2CCN2CCOCC2)cc1,9.69% (active)
9,CCCCCCCCCCCCCCCCSC(=NCC)NCC,-37.3% (active)
10,Nc1n[nH]c2cccc(C#Cc3cccc(NC(=O)c4ccc(N5CCOCC5)c(C(F)(F)F)c4)c3)c12,21.8% (inactive)
11,O=c1oc2ccc(-c3ccc(F)cc3F)cc2c(=O)n1-c1ccc(Br)cc1F,47.3% (inactive)
12,O=S(=O)(OCCO)c1ccccc1,97% (inactive)
13,CCN(CC)CCNC(=O)c1ccc(-c2nc3ccc4[nH]ncc4c3c3c2CCCC3)cc1,17.4% (inactive)
14,COc1cc(-c2nc3cc(Cl)c(Cl)cc3[nH]2)ccc1OCC(=O)NN,100% (inactive)
